Compounds with a hit are over-represented: about 21% of the library has one in this group of screens.
CYP2C9 inhib: inhibitors of human CYP2C9 | CYP2C9 Supersomes, luciferin-H conversion, luminescence | inhibition, % at 5 µM | 20% of 96,000 active;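 active means blocking of liver enzyme CYP2C9 beyond about 50% at 5 µM, limit read from the data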
CYP2C19 activ: activators of human cytochrome P450 2C19; 96,000 tested, under 10 active; P33261; recombinant CYP2C19, luciferin-H EGE luminescence; stronger effect = higher value; 0 = fully inhibited enzyme, 1 = untreated enzyme; activation factor at 5 µM; AID 1025;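 active means activation factor of at least 2 at 5 µM in the primary screen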;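 further: 0 = wells with 2.5 mM tranylcypromine and 1 = vehicle-only wells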
Target sequence (P33261 whole entry, looked up): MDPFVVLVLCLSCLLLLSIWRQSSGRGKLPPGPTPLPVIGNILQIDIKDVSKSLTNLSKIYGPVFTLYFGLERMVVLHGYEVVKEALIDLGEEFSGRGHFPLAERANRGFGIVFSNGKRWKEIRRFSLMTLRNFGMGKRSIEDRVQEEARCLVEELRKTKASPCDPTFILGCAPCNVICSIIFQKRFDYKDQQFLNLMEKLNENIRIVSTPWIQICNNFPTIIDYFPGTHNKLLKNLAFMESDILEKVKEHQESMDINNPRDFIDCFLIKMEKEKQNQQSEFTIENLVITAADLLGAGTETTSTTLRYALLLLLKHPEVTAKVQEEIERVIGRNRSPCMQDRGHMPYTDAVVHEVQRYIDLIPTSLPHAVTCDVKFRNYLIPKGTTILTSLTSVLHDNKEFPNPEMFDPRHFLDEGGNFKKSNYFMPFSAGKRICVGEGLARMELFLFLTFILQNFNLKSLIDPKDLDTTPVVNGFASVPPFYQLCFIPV
MRP1 act: activators of MRP-1; viability increase, % at 10 µM; 0.61% of 140,000 active; H69AR cells + doxorubicin, viability rescue, CellTiter-Glo;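 active means viability gain under doxorubicin at or above a set limit, the compound median plus 3 SD, cut at about 4.7% in these data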;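 further: MRP-1 overexpressing cells given doxorubicin 25 µM after compound pretreatment; 18-22 h compound pretreatment then 72 h with doxorubicin before readout; 0% = doxorubicin-only wells and 100% = vehicle-treated cells without doxorubicin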
MRP reversal: reverses drug resistance mediated by MRP; H69AR cells + 2 uM doxorubicin, CellTiter-Glo, 72 h; differential viability (reversal), % at 10 µM; 0.04% of 85,000 active; AID 602;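 active means viability drop by adding the cancer drug above about 55%, with treated viability meeting a 40% cutoff, limit read from the data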;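 further: viability without doxorubicin minus viability with 2 µM doxorubicin for each compound; larger differential means the compound sensitizes cells more to doxorubicin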
CYP2C19 inhib: human CYP2C19 inhibition. P33261. inhibition, % at 5 µM. 21% of 96,000 active. CYP2C19 Supersomes, luciferin-H EGE luminescence, 30 min;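 active means CYP2C19 inhibition above a set limit at 5 µM in the primary screen, cut at about 50% in these data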;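 further: plate controls were negative control wells for no effect and 2.5 mM tranylcypromine positive control for full effect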
CYP2C9 act: increases human cytochrome P450 2C9 activity | P11712 | recombinant CYP2C9, luciferin-H conversion, luminescence; stronger effect = higher value; factor 1 = untreated enzyme, 0 = blocked | activation factor at 5 µM | 1.4% of 96,000 active | AID 1024;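 active means activation factor of 2 or more for CYP2C9 at a 5 µM dose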;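 further: 0 = sulfaphenazole-blocked wells and 1 = vehicle-only wells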
Starred values were filed as active, the others as inactive.

`CCNC(=O)N1c2ccc(OC)cc2C(C)=CC1(C)C` gave CYP2C9 inhib 36, CYP2C19 activ 0.6, MRP1 act -4, MRP reversal 22, CYP2C19 inhib 42 and CYP2C9 act 0.6.
`CCN(CC)C(=O)C1CCCN(c2ccc([N+](=O)[O-])cc2/C=N/NC(=O)c2ccccc2)C1` (centres undefined) gave MRP1 act -4.
`O=C(Cn1cncn1)N/N=C/c1ccc(Cl)cc1` gave MRP1 act -1.
For COc1ccc(CC(=O)OCC(=O)NC(=O)NC2CCCCC2)cc1 the results were CYP2C9 inhib 56*, CYP2C19 activ 0.9, MRP1 act -1, MRP reversal 1, CYP2C19 inhib 12 and CYP2C9 act 0.4.
For Cc1ccc(C(=O)NC(=S)Nc2ccc(S(=O)(=O)N(C)c3ccccc3)cc2)cc1 the results were CYP2C9 inhib 5, CYP2C19 activ 1, MRP1 act -1, CYP2C19 inhib 5 and CYP2C9 act 0.9.
CC1(C)c2ccccc2N2CCC(=O)NC21/C=C/c1ccco1 (centres undefined) was read as CYP2C9 inhib 52*, CYP2C19 activ 0.1, MRP1 act -2, MRP reversal 8, CYP2C19 inhib 86* and CYP2C9 act 0.5.
`O=C(NCc1ccccc1)c1cc(S(=O)(=O)N2CCOCC2)ccc1F` gave CYP2C9 inhib 9, CYP2C19 activ 0.9, MRP1 act -1, MRP reversal -15, CYP2C19 inhib 14 and CYP2C9 act 0.9.
COc1ccc(NC(=O)c2ccc(NC(=O)COC(=O)CC(NC(=O)c3ccccc3Cl)c3ccccc3)cc2)cc1 (centres undefined) was read as MRP1 act -1.
`CC(C(=O)Nc1sc2c(c1C#N)CCCCC2)N1C(=O)c2ccccc2C1=O` (centres undefined) gave MRP1 act 0.
Cc1cccc(C)c1N1C(=O)C2ON(c3ccccc3)C(c3ccncc3)C2C1=O (centres undefined) was read as CYP2C9 inhib 100*, CYP2C19 activ 0, MRP1 act -1, MRP reversal 11, CYP2C19 inhib 100* and CYP2C9 act 0.
`COc1cc(OC)c(C#N)c(S(=O)Cc2ccccc2)c1` (centres undefined) gave CYP2C9 inhib -129, CYP2C19 activ 0, MRP1 act 0, MRP reversal 8, CYP2C19 inhib 99* and CYP2C9 act 2.3*.
Screening COc1cc(/C=N/NC(=O)C(=O)NCC2CCCO2)ccc1O (centres undefined) returned MRP1 act 3.
`Cc1cc(C)n(-c2c(F)c(F)c(CO)c(F)c2F)n1` gave CYP2C9 inhib -13, CYP2C19 activ 1.1, MRP1 act -1, MRP reversal 9, CYP2C19 inhib -14 and CYP2C9 act 1.1.
Screening COc1cccc(-n2nnnc2SCC(=O)NCc2ccco2)c1 returned CYP2C9 inhib -28, CYP2C19 activ 0.9, MRP1 act -4, MRP reversal 6, CYP2C19 inhib 13 and CYP2C9 act 1.3.
CCOC(=O)C1=C(CNCCc2ccc(Cl)cc2)NC(=O)NC1c1ccc2c(c1)OCO2 (centres undefined) was read as CYP2C9 inhib 89*, CYP2C19 activ 0.1, MRP1 act 0, MRP reversal 12, CYP2C19 inhib 86* and CYP2C9 act 0.1.
For Cc1cccc(C(=O)NCCN2CCOCC2)c1[N+](=O)[O-] the results were MRP1 act -1.
`Cc1ccc(CNC(=O)CCOc2ccc(C(C)(C)C)cc2)cc1` gave CYP2C9 inhib 24, CYP2C19 activ 0.7, MRP1 act 1, CYP2C19 inhib 26 and CYP2C9 act 0.8.
For CC(=O)N1CCc2cc(S(=O)(=O)N3CCc4ccccc4C3)ccc21 the results were CYP2C9 inhib -18, CYP2C19 activ 1.1, MRP1 act 0, MRP reversal 14, CYP2C19 inhib -7 and CYP2C9 act 1.2.
Screening COC(=O)Nc1ccc(S(=O)(=O)Nc2ccccc2F)cc1 returned CYP2C9 inhib 24, CYP2C19 activ 0.5, MRP1 act -2, MRP reversal 2, CYP2C19 inhib 50* and CYP2C9 act 0.8.
O=C(Cc1ccc(Br)cc1)N1CCN(c2ccccc2O)CC1 was read as CYP2C9 inhib 81*, CYP2C19 activ 0, MRP1 act -2, CYP2C19 inhib 96* and CYP2C9 act 0.2.
COc1ccc(C(=O)c2sc(NC(C)C)nc2N)cc1OC was read as CYP2C9 inhib 8, CYP2C19 activ 0.1, MRP1 act -3, MRP reversal -6, CYP2C19 inhib 86* and CYP2C9 act 0.9.
`O=C1NC2(CCc3ccccc32)C(=O)N1CCOc1ccc(Cl)cc1` (centres undefined) gave CYP2C9 inhib 77*, CYP2C19 activ 0.9, MRP1 act 0, CYP2C19 inhib 6 and CYP2C9 act 0.2.
`COc1cc(NC(=O)CSCC(=O)Nc2cccc(C(F)(F)F)c2)c(Cl)cc1Cl` gave CYP2C9 inhib 50*, CYP2C19 activ 0.7, MRP1 act -5, CYP2C19 inhib 31 and CYP2C9 act 0.5.
Screening COc1ccc(-c2csc(NC(=O)CN3C(=O)CCC3=O)n2)cc1OC returned MRP1 act 1.
`COc1ccc(N(CC(=O)NC2CCCC2)C(=O)c2ccc(N3CCCCC3)nc2)cc1` gave CYP2C9 inhib 78*, CYP2C19 activ 0.9, MRP1 act -3, MRP reversal -6, CYP2C19 inhib 11 and CYP2C9 act 0.2.
`CCCCCn1c(=O)c(F)cn(Cc2ccc(OC)c([N+](=O)[O-])c2)c1=O` gave CYP2C9 inhib 52*, CYP2C19 activ 0.9, MRP1 act -1, CYP2C19 inhib 12 and CYP2C9 act 0.5.
For Cc1ccc(C(=O)NN2C(=O)/C(=C/c3cccn3C)SC2=S)cc1 the results were MRP1 act -3.
For O=C(c1ccccn1)c1cc2ccccc2n1S(=O)(=O)c1ccccc1 the results were MRP1 act -3.
`CN(CC(=O)Nc1ccc(S(=O)(=O)N2CCCC2)cc1)Cc1ccc(Cl)cc1Cl` gave MRP1 act -2.

Assay outcomes from PubChem.
